Data: PubChem BioAssay (Tox21)
Records with an inconclusive call do not appear. Activity calls are given as the source filed them. Unless noted, calls come from the whole dose curve; as a rule, active = well fitted curve in the direction sought with a large enough effect in the repeat runs; inconclusive = weak or mixed curves; inactive = no such curve, though single readings can be large; an effect the other way counts as inactive or inconclusive.

Legend:
[1] = qHTS assay for small molecule agonists of the p53 signaling pathway (AID 651631; calls by dose curve; note: nearly all actives have a fitted effect of over 15% in size)
How it was run: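 HCT-116 cells carrying a beta-lactamase reporter under p53 response elements were dosed with compound for 16 h at 37 °C. LiveBLAzer B/G FRET substrate was then added for 2 h at room temperature, and fluorescence intensity was read to detect pathway agonism.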

[2] = qHTS assay for small molecules that induce genotoxicity in human embryonic kidney cells expressing luciferase-tagged ATAD5 (AID 651632); note: nearly all actives have a fitted effect of over 15% in size
How it was run: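 Reporter cells (HEK293T) express luciferase-tagged ATAD5, a protein that accumulates after DNA damage. Treat 16 hr at 37C/5% CO2, add Amplite, wait 30 min at RT, and read luminescence.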

[3] = qHTS assay for small molecule agonists of the p53 signaling pathway - cell viability (AID 651633; calls by dose curve;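 note: p53RE-bla HCT reporter cells with a stable beta-lactamase p53 reporter; nearly all actives have a fitted effect of over 30% in size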)
How it was run: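 p53RE-bla cells were treated with compound for 16 hours at 37 C. Cytotoxicity was then measured as CellTiter-Glo luminescence after 30 min at room temperature.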

[4] = qHTS assay for small molecule disruptors of the mitochondrial membrane potential - cell viability (AID 720634; calls by dose curve;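 note: human HepG2 liver cancer cells; nearly all actives have a fitted effect of over 20% in size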)
How it was run: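 Measuring cytotoxicity alongside mitochondrial potential, the screen quantified ATP by luminescence in HepG2 cells after 1 hr compound incubation and a 30 min room-temperature CellTiter-Glo step.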

[5] = qHTS assay to test for compound auto fluorescence at 590 nm (red) in HepG2 cells (AID 720674)
How it was run: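 Fluorescence at 590 nm emission following 540 nm excitation was recorded from HepG2 wells one hour after compound transfer, with DMSO-only wells as vehicle and Rose Bengal sodium equivalency as the scale.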

[6] = qHTS assay to test for compound auto fluorescence at 535 nm (green) in HepG2 cells (AID 720675)
[7] = qHTS assay to test for compound auto fluorescence at 460 nm (blue) in HEK293 cells (AID 720678)
How it was run: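 HEK293, 2,000 cells/well, 10% dialyzed FBS; attach 4-5 hr 37C; pin compound or DMSO; o/n 37C/5% CO2; fluorescence 405/460 nm; triamterene-equivalent units.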

[8] = qHTS assay to test for compound auto fluorescence at 590 nm (red) in HEK293 cells (AID 720679)
How it was run: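 Intensity at 540nm excitation and 590nm emission is reported as Rose Bengal sodium-equivalent autofluorescence. Measurements followed overnight exposure (37C, 5% CO2) of HEK293 cells, 2,000 per well, to 23 nL compound.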

[9] = qHTS assay to test for compound auto fluorescence at 535 nm (green) in HEK293 cells (AID 720680)
[10] = qHTS assay to test for compound auto fluorescence at 460 nm (blue) in HEK293 cell free culture (AID 720681)
How it was run: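 Compounds were added to cell-free DMEM with 10% FBS and fluorescence read directly. The blue channel used 405 nm excitation and 460 nm emission, with triamterene as the reference fluorophore.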

[11] = qHTS assay to test for compound auto fluorescence at 535 nm (green) in HEK293 cell free culture (AID 720682)
How it was run: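 Green-label autofluorescence (485 nm excitation, 535 nm emission) measured on compound added to cell-free culture medium (DMEM, 10% FBS). Output is expressed relative to fluorescein.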

[12] = qHTS assay to test for compound auto fluorescence at 590 nm (red) in HEK293 cell free culture (AID 720683)
How it was run: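 Cell-free wells of DMEM with 10% FBS received compound, and intrinsic fluorescence was read at excitation/emission 540/590 nm. Values expressed as equivalence to Rose Bengal sodium.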

[13] = qHTS assay to test for compound auto fluorescence at 590 nm (red) in HepG2 cell free culture (AID 720684)
How it was run: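 Compounds are added to culture medium (MEM, 10% FBS) lacking cells, then fluorescence is read at excitation 540 nm, emission 590 nm, with Rose Bengal sodium as the equivalency standard.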

[14] = qHTS assay to test for compound auto fluorescence at 460 nm (blue) in HepG2 cells (AID 720687)
How it was run: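 HepG2 cells in MEM with 10% FBS, attached overnight at 37 C, were exposed to compound or DMSO for 1 hr at 37 C, 5% CO2. Blue fluorescence was read at 405/460 nm, with triamterene as reference fluorophore.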

[15] = target: Glucocorticoid receptor (Homo sapiens) (UniProt P04150); test: qHTS assay to identify small molecule agonists of the glucocorticoid receptor (GR) signaling pathway (AID 720691; active = well fitted activation curve with a large enough effect in the signal ratio in the repeat runs, not every such curve was filed as active; the % refers to the signal ratio); conditions: GR-bla HeLa, beta-lactamase reporter ratio, 18 h; activation: at 62.4 µM (top of the series)
Sequence of Glucocorticoid receptor (Homo sapiens) (P04150 whole entry, looked up): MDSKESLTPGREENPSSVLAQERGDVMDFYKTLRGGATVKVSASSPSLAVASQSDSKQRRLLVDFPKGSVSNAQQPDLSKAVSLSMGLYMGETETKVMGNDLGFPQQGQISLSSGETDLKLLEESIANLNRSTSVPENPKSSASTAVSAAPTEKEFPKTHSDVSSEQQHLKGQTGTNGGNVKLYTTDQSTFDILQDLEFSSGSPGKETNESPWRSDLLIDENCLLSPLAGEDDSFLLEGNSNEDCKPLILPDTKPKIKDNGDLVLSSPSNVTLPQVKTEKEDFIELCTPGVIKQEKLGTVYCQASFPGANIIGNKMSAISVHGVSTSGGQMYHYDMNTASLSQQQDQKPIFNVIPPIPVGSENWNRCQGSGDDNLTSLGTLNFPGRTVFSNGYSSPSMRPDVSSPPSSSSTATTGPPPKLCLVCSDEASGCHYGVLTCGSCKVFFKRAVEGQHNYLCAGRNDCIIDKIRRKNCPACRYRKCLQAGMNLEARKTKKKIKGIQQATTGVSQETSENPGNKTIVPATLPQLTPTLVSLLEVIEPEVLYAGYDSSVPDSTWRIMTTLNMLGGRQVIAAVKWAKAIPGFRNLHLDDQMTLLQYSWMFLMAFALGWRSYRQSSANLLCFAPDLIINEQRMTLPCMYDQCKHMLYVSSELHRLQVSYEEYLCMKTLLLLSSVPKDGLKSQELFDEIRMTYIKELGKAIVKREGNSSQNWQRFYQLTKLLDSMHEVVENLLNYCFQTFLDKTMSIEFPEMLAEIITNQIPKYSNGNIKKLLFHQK
How it was run: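 Reporter read-out: fluorescence intensity following 2 h room-temperature LiveBLAzer B/G FRET substrate loading. Prior step: GR-bla HeLa cells held 4 h, then treated 18 h at 37 C.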

[16] = qHTS assay for small molecules that induce genotoxicity in human embryonic kidney cells expressing luciferase-tagged ATAD5 - cell viability (AID 651634; calls by dose curve; note: nearly all actives have a fitted effect of over 25% in size)
How it was run: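 Seeding of 2,000 HEK293T ATAD5-luciferase cells per well preceded pin-tool compound transfer. Plates sat 15.5 hr at 37C under 5% CO2, then fluorescence was read after 30 min with CellTiter-Fluor.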

[17] = target: Glucocorticoid receptor (Homo sapiens) (UniProt P04150); test: qHTS assay to identify small molecule antagonists of the glucocorticoid receptor (GR) signaling pathway (AID 720692; active = well fitted inhibition curve with a large enough effect in the signal ratio in the repeat runs, not every such curve was filed as active; the % refers to the signal ratio)
How it was run: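 Dexamethasone (5 nM final) stimulated a stably integrated GRE-beta-lactamase reporter in HeLa cells during 18 h co-incubation with compounds; signal was quantified as fluorescence intensity of B/G FRET substrate after 2 h.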

[18] = qHTS assay for small molecule disruptors of the mitochondrial membrane potential (AID 720635)
How it was run: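 HepG2 cells exposed to compound 1 hr at 37C, then Mito-MPS dye 30 min. Ratio read of aggregate (540/590 nm) versus monomer (490/535 nm) fluorescence.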

[19] = qHTS assay to test for compound auto fluorescence at 460 nm (blue) in HepG2 cell free culture (AID 720685)
How it was run: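 Compound (23 nL) or DMSO pinned into cell-free MEM with 10% FBS; blue fluorescence read at 405/460 nm excitation/emission, expressed as auto-fluorescence equivalency to triamterene.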

[20] = qHTS assay to test for compound auto fluorescence at 535 nm (green) in HepG2 cell free culture (AID 720686)

Measured: Potency

O=C(O)c1cc(O)c(O)c(O)c1
not listed: [16] | [17] | [18] | [19] | [20]
inactive: all other assays above

c1ccc2scnc2c1
not listed: [2] | [8] | [18] | [19] | [20]
inactive: all other assays above

CC(=O)CC(=O)Nc1ccccc1C
not listed: [2]
inactive: all other assays above

Cc1cc(C)c(C)cc1C
not listed: [4] | [14] | [15] | [17] | [18]
inactive: all other assays above

CCc1cccc(C)c1N
not listed: [2] | [20]
inactive: all other assays above

O=C(O)CC(C(=O)O)C(CC(=O)O)C(=O)O (stereo unspecified)
not listed: [2] | [8] | [14]
inactive: all other assays above

c1ccc(OCCOc2ccccc2)cc1
not listed: [8] | [14] | [18] | [19]
inactive: all other assays above

O=C1CCC(N2C(=O)c3ccccc3C2=O)C(=O)N1 (stereo unspecified)
not listed: [2] | [8] | [14] | [18]
inactive: all other assays above
